Screening results as filed in PubChem.
Compounds with a hit are over-represented: about 18% of the library has one in this group of screens.
Six1-Eya2 inh – Six1/Eya2 interaction inhibition; 360,000 tested, 0.56% active; AlphaScreen GST-Six1/His-Eya2 binding, biochemical; stronger effect = lower value; activity change, % (test concentration not listed); AID 651725; in the data active = activity change below about -65%; inconclusive = mostly about -30% to -63%
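Homogeneous AlphaScreen proximity assay pairing GST-Six1 with His-tagged Eya2 (added as 5X mix: 250 nM and 500 nM) in 50 mM Tris pH 8.0, 300 mM NaCl, 1 mM TCEP. Glutathione donor and nickel acceptor beads; 1 h, 37 °C, dark.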
TDP1 block – TDP1 (human) enzyme inhibition; Q9NUW8; recombinant TDP1, AlphaScreen DNA substrate cleavage; 350,000 tested, 0.28% active; Potency, µM (top dose mostly 130 µM), hits mostly inhibitors; note: nearly all actives have a fitted effect of over 40% in size
Target sequence (Q9NUW8 whole entry, looked up): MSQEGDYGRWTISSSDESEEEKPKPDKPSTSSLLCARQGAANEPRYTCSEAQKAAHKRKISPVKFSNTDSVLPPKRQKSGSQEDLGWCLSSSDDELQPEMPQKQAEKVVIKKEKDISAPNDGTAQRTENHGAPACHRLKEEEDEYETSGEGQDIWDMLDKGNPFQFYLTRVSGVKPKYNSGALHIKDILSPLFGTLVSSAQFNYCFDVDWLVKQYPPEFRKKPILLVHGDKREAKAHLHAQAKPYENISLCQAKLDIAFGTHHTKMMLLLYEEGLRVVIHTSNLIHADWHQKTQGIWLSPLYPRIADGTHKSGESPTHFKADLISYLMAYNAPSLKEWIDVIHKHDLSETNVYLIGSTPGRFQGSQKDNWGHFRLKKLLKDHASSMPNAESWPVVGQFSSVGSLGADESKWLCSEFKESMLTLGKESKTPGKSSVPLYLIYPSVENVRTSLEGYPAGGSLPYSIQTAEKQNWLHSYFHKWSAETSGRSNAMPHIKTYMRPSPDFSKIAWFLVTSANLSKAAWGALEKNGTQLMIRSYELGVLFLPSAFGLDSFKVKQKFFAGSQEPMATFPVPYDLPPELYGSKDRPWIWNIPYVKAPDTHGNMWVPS
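AlphaScreen read-out: signal falls as enzyme removes the 3' tyrosine-FITC from a 5'-biotinylated DNA oligo (15 nM, 5 min, RT). Enzyme was E. coli-made recombinant Tdp1 at 1 nM, exposed to compound for 15 min beforehand; beads 10 ug/ml, 10 min.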
DT40 TDP1 CPT – growth inhibition of DT40 Tdp1-/-;hTDP1 cells with camptothecin (screen for TDP1 inhibitors) | chicken DT40 Tdp1-/-;hTDP1 cells + 20 nM CPT, ATP luminescence, 48 h | Potency, µM (top dose mostly 46.2 µM), usual class: inhibitors | 420,000 tested, 12% active; note: nearly all actives have a fitted effect of over 55% in size
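Chicken DT40 Tdp1-/- cells complemented with human TDP1, 400 cells/well, exposed to compounds plus 20 nM camptothecin for at least 48 h at 37 C; viability read as ATP content by CellTiter-Glo luminescence.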
CtBP-E1A blk – inhibitors of CtBP/E1A interaction | AlphaScreen GST-E1A/His-CtBP binding, 1536-well; stronger effect = lower value | activity change, % (concentration not given with the values) | 340,000 tested, 0.49% active | AID 651724; in the data active = activity change below about -65%; inconclusive = mostly about -30% to -63%
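Homogeneous bead-based format: GST-tagged E1A captured on glutathione donor beads, His-tagged CtBP on nickel acceptor beads; compounds precede bead addition by 2 h at 37 °C.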
DT40 TDP1 no CPT – qHTS for Inhibitors of human tyrosyl-DNA phosphodiesterase 1 (TDP1): qHTS in cells in absence of CPT; DT40 Tdp1-/- hTDP1 cells, no CPT, ATP luminescence, 48 h; Potency, µM (doses to about 46.2 µM), most hits filed as inhibitors; 420,000 tested, 15% active; note: nearly all actives have a fitted effect of over 55% in size
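Stably hTDP1-transfected Tdp1-null chicken DT40 cells were treated with library compounds minus camptothecin and grown for at least 48 hr at 37 °C, after which cellular ATP was quantified by luminescence.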
IL1B secr inh – blocks inflammasome-driven IL-1 beta release; AID 743279; THP-1 LPS/ATP IL-1B secretion, AlphaLISA, 16 h; stronger effect = lower value; 360,000 tested, 4.7% active; activity change, % at 57.5 µM; in the data active = activity change below about -50%; inconclusive = mostly about -30% to -49%
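THP-1 cells pretreated 1 hr with compounds (up to 57.5 uM final), then stimulated with LPS (250 ng/mL final) plus ATP (1.25 mM final); secreted IL-1B measured by AlphaLISA after 16 hr, decreased signal indicating inhibition.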
Each line names hits and unclear results; the compound was inactive in the other large screens. Unless noted, calls come from the whole dose curve; as a rule, active = well fitted curve in the direction sought with a large enough effect; inconclusive = small, poorly fitted or top-dose-only effect, or another doubt; inactive = no such curve, though single readings can be large; an effect the other way counts as inactive or inconclusive.

COc1ccc(C2=Nn3c(nnc3-c3cccnc3)SC2)cc1OC	Six1-Eya2 inh -69, DT40 TDP1 CPT inconclusive, CtBP-E1A blk -77, IL1B secr inh inconclusive
CCCOC(=O)/C(=C\c1ccc([N+](=O)[O-])o1)NC(=O)c1ccccc1	DT40 TDP1 CPT 16µM, DT40 TDP1 no CPT 21µM
O=C(Nc1cccc(-c2cccc(F)c2)c1)C1CCN(CC2CCOC2)CC1 (configuration not stated)	DT40 TDP1 CPT inconclusive, DT40 TDP1 no CPT inconclusive, IL1B secr inh inconclusive
CCC1CN(C(=O)N2CCC(C(=O)NCc3ccccc3OC)CC2)c2ccccc2O1 (configuration not stated)	DT40 TDP1 CPT inconclusive, DT40 TDP1 no CPT inconclusive
Fc1cccc(CSc2ccc3nnc(-c4cccnc4)n3n2)c1	Six1-Eya2 inh -67, DT40 TDP1 CPT inconclusive, CtBP-E1A blk inconclusive, DT40 TDP1 no CPT 16µM
Cc1ccc(-n2ncc3c(NNC(=O)c4cccs4)ncnc32)cc1	none
COc1ccc2c(C#CCCO)c(-c3ccc(S(C)(=O)=O)cc3)sc2c1	DT40 TDP1 CPT inconclusive, DT40 TDP1 no CPT inconclusive
CCCNC(=O)c1cccc(Cn2nc(C)c(Br)c2C)c1	DT40 TDP1 CPT 16µM, DT40 TDP1 no CPT 21µM
COc1ccc2cc(CN(C(=O)Nc3ccccc3OC)C3CCCC3)c(=O)[nH]c2c1	DT40 TDP1 CPT inconclusive, DT40 TDP1 no CPT inconclusive, IL1B secr inh inconclusive
O=C(Cn1nc(C(=O)O)c2ccccc2c1=O)NCC1CCCO1 (configuration not stated)	none
COc1ccc(CN2CCN(C(=O)c3ccco3)CC2)cc1OCc1ccccc1	DT40 TDP1 CPT inconclusive, DT40 TDP1 no CPT 14.6µM
O=C(c1cccc2ccccc12)N1CCN(c2ccc([N+](=O)[O-])c(NCc3ccco3)c2)CC1	none
COc1ccc(NC(=O)c2cc(-c3cc(Cl)ccc3O)n[nH]2)c(OC)c1	none (no result: TDP1 block)
C[N+]1(C)CCC(=C(c2ccccc2)c2ccccc2)CC1	DT40 TDP1 CPT inconclusive
O=C(NCC(c1cccnc1)N1CCc2ccccc21)c1ccc(F)c(F)c1 (configuration not stated)	DT40 TDP1 CPT 13µM, DT40 TDP1 no CPT 9.2µM (no result: Six1-Eya2 inh, CtBP-E1A blk, IL1B secr inh)
N=c1c(S(=O)(=O)c2ccccc2)cc2c(=O)n3ccccc3nc2n1C1CCCC1	DT40 TDP1 no CPT inconclusive (no result: TDP1 block)
Cc1ccc(NC(=O)CSc2nnc(CNC(=O)C34CC5CC(CC(C5)C3)C4)n2-c2ccc(F)cc2)cc1	DT40 TDP1 CPT 16.4µM, DT40 TDP1 no CPT inconclusive
COc1ccc(OC)c(Nc2nc(-c3sc(NC(=O)c4ccccc4)nc3C)cs2)c1	none (no result: Six1-Eya2 inh, DT40 TDP1 CPT, CtBP-E1A blk, DT40 TDP1 no CPT, IL1B secr inh)
CCOC(=O)c1cnc2ccc(OC)cc2c1NCCc1ccc(OC)c(OC)c1	DT40 TDP1 CPT 6.5µM, DT40 TDP1 no CPT 7.3µM, IL1B secr inh -90
CCOC(=O)c1cnc2ccccc2c1NCCc1ccc(OC)c(OC)c1	DT40 TDP1 CPT 16µM, DT40 TDP1 no CPT 10µM
Cc1cc(NC(=O)c2ccc(C#N)cc2)n(-c2ccccn2)n1	DT40 TDP1 no CPT inconclusive
CCOC(=O)[C@]12CCCC=C1N(Cc1cccc3ccccc13)C(=O)[C@H](CC(=O)NCc1cccc(C(F)(F)F)c1)C2	DT40 TDP1 CPT inconclusive, DT40 TDP1 no CPT inconclusive (no result: TDP1 block)
Cc1c(NC(=S)NC(=O)c2ccccc2Br)c(=O)n(-c2ccccc2)n1C	none (no result: TDP1 block)
C/C=C/c1ccc2c(c1)O[C@@H](CN(C)C(=O)c1ccc(F)cc1)[C@@H](C)CN([C@H](C)CO)S2(=O)=O	DT40 TDP1 CPT inconclusive, DT40 TDP1 no CPT inconclusive (no result: TDP1 block)
COC(=O)c1ccccc1NC(=O)c1noc2c1CC(C(C)(C)C)CC2 (configuration not stated)	DT40 TDP1 CPT inconclusive, DT40 TDP1 no CPT 21µM
Cc1ccc(Nc2c(-c3ccccc3O)nc3ccc(Br)cn23)cc1	none (no result: Six1-Eya2 inh, CtBP-E1A blk, IL1B secr inh)
COc1ccc(NC(=O)c2ccc(-n3cccn3)nc2)c(OC)c1	none
Cc1nn(-c2ccc(F)cc2)c(-n2cccc2)c1C(=O)NCCc1ccc(Cl)cc1	none (no result: Six1-Eya2 inh, DT40 TDP1 CPT, CtBP-E1A blk, DT40 TDP1 no CPT, IL1B secr inh)
CCOC(=O)c1ccc(NC(=O)CN2C(=O)c3cccnc3Oc3ccc(Cl)cc32)cc1	DT40 TDP1 CPT inconclusive, DT40 TDP1 no CPT 20.6µM (no result: Six1-Eya2 inh, CtBP-E1A blk, IL1B secr inh)
